The whole screen tested about 230,000 compounds, of which about 3,600 (1.6%) were called active. Inconclusive results (about 15%) are left out. Calls come from the whole dose curve; as a rule, active = well fitted inhibition curve with a large enough effect (not every such curve was filed as active); inconclusive = small, poorly fitted or top-dose-only effect, or another doubt; inactive = no such curve, though single readings can be large or run the other way. The entries come from a sample that favours actives as a whole. Entries that show only a call come without a potency.

Experimental findings from PubChem BioAssay AID2147 (National Center for Advancing Translational Sciences (NCATS), 2009) are described below.
Note: nearly all actives have a fitted effect of over 50% in size.
Potency is the fitted concentration of half-maximal effect.

Chain of Lysine-specific demethylase 4E (Homo sapiens) (B2RXH2 1-337 limits assumed): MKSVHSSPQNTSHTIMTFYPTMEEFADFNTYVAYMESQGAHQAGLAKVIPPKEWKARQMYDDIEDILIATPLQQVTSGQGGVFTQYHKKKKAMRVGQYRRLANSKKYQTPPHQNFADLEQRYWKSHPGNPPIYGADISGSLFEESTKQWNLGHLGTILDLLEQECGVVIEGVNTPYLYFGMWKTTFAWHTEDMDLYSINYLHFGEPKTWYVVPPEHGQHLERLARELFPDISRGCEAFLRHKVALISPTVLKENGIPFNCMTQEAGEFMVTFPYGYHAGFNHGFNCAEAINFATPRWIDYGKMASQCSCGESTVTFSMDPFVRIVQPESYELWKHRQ

This assay deals with Lysine-specific demethylase 4E (Homo sapiens) (UniProt B2RXH2). The assay can be described thus: qHTS Assay for Inhibitors of Human Jumonji Domain Containing 2E (JMJD2E). The settings on record: JMJD2E catalytic domain, FDH-coupled NADH fluorescence (FDH is formaldehyde dehydrogenase); series mostly up to 57.1 µM. The source says:
Assay Provider: Structural Genomics Consortium [SGC] Screening Center PI: Austin, C.P. Screening Center: NIH Chemical Genomics Center [NCGC] The fine interplay among methylation states of several lysine residues on the tails of histone proteins is a major determinant of the transcriptional state of the associated DNA coding regions and is commonly referred to as the histone code. Histone lysine demethylases catalyze the removal of methyl groups from methylated lysine sidechains on histones H3 and H4, thus antagonizing the reactions catalyzed by histone lysine methyltransferases. […] In search for novel inhibitors of JMJD2E demethylase, a member of the largest set of histone demethylases belonging to the Fe(II) and 2-oxoglutarate oxygenase (2OG) superfamily, we performed a quantitative high-throughput screen (Inglese 2006) by using an assay which utilizes a trimethylated peptide substrate corresponding to a fragment of histone H3 (sequence ARKme3STGGK) with detection of the formaldehyde co-product in real time by a formaldehyde dehydrogenase (FDH) coupled reaction. FDH catalyzes oxidation of formaldehyde to formic acid with the concomitant reduction of the non-fluorescent beta-nicotinamide adenine dinucleotide hydrate (NAD+) cofactor to the fluorescent NADH co-product. References: Inglese, J., Auld, D., Jadhav, A., Johnson, R., Simeonov, A., Yasgar, A., Zheng, W. and Austin, C. Proc Natl Acad Sci USA 2006, 103, 11473-11478. N. R. Rose, S. S. Ng, J. Mecinovic, B. M. Lienard, S. H. Bello, Z. Sun, M. A. McDonough, U. Oppermann and C. J. Schofield, J Med Chem, 2008, 51, 7053-7056. Sakurai, M., Rose, N., Schultz, L., Quinn, A., Jadhav, A., Ng, S., Oppermann, U., Schofield, C.J. and Simeonov, A. Mol BioSystems 2009, in press. S. Michael, D. Auld, C. Klumpp, A. Jadhav, W. Zheng, N. Thorne, C. Austin, J. Inglese and A. Simeonov, Assay Drug Dev Technol, 2008, 6, 637-657.
Reagents and Controls: Ferrous ammonium sulfate, (+)-sodium L-ascorbate, beta-nicotinamide adenine dinucleotide hydrate (NAD+), Tween-20, formaldehyde dehydrogenase from P. putida (FDH), and disodium 2-oxoglutarate were from Sigma (St. Louis, MO). Black solid-bottom 384-well or 1,536-well assay plates were from Greiner Bio-One (Monroe, NC). Enzyme was supplied by Prof. Udo Oppermann, SGC-Oxford. The catalytic domain of human JMJD2E (residues 1-337) was produced as an N-terminally His6-tagged protein in E. coli, and purified by Ni-affinity chromatography and size-exclusion chromatography, and stored in HEPES 50 mM/ NaCl 500 mM pH 7.5, as reported in Rose 2008. The trimethylated histone peptide substrate ARK(me3)STGGK was synthesized and HPLC-purified by the Tufts University Core Facility (Boston, MA). Substrate solution (Sakurai 2009) contained 50 uM ARK(me3)STGGK, 0.00025 U/uL FDH, 50 uM 2-oxoglutarate, 250 uM NAD+, 1 mM ascorbate, and 10 uM ferrous ammonium sulfate. Controls and plate map: Buffer (150 mM HEPES pH 7.5 containing 0.01% Tween-20) in columns 3 and 4 as negative control (no enzyme) and 100 nM JMJD2E final concentration in columns 1,2, and 5-48. Assay Steps: Enzyme and buffer solutions (3 uL) were dispensed into a 1,536-well Greiner black solid-bottom assay plate. The library compounds (23 nL) were transferred using a Kalypsys pintool equipped with 1,536-pin array. The plate was incubated at room temperature (15 min), and then a 1 uL aliquot of substrate solution was added to initiate the reaction. The plate was transferred to ViewLux imager where an initial reading using standard UV optics (Ex 340 nm, Em 450 nm) was obtained. The plate was then removed from the reader, incubated for 30 minutes at room temperature, and returned to the reader for a second fluorescence reading. A fully automated robotic screening system (Kalypsys Inc, San diego, CA) was used to perform the above steps as described previously (Michael 2008). […]
On the technique in general: In qHTS, concentration-response curves come from the screen itself.
As for `O=C(Cn1c(=O)n(CC2CS2)c2ccccc21)N1CCCCC1` (stereo not given), the Potency result was “inactive”.
For `COc1cccc(CN2CCCC(C(=O)c3ccccc3SC)C2)c1O` (stereo not given), the Potency entry was “inactive”.
On to `Cc1cccc(N2C(=O)NC(=O)/C(=C\c3cnn(-c4ccccc4)c3)C2=O)c1`, for which the Potency result was “inactive”.
For the compound `CC1=C2C(=O)C3C(CC=C4CC(OC5OC(O)C(O)C(O)C5CO)CCC43C)C2CCC12OC1CC(C)CNC1C2C` (stereo not given), the Potency result is “inactive”.
The entry for `C[C@H]1CC[C@@]2(NC1)O[C@@H]1C[C@H]3[C@@H]4CC=C5C[C@@H](O)CC[C@]5(C)[C@@H]4CC[C@]3(C)[C@@H]1[C@@H]2C` is “inactive”; for `COc1cccc(N2C(=O)NC(=O)/C(=C\c3ccc([N+](=O)[O-])s3)C2=O)c1` it is 17.8 µM (active); for `Fc1ccc(C2N3CCCN23)cc1` (stereo not given) it is “inactive”.
For `CC(=O)c1c(O)c(C)c(O)c(Cc2c(O)c3c(c(C(=O)/C=C\c4ccccc4)c2O)OC(C)(C)C=C3)c1O`, the Potency is 20 µM (active).
In the case of `COC1=C[C@]23CCCN2CCc2cc4c(cc2[C@@H]3[C@@H]1O)OCO4`, the Potency entry is “inactive”.
As to `CNCC[C@H](Oc1ccc(C(F)(F)F)cc1)c1ccccc1`, the Potency entry is “inactive”.
The entry for `CNC(=O)O/N=C(\N)Cc1csc2ccc(Cl)cc12` is “inactive”.
In the case of `N#Cc1c(Cl)c(Cl)c(Cl)c(C#N)c1Cl`, the Potency result was “inactive”.
The entry for `CNC(C)[C@@H](O)c1ccccc1` (stereo not given in full) is “inactive”; for `c1cncc(CNC2=NCCC2)c1` it is “inactive”; for `CN(C)C1C(=O)C(C(N)=O)=C(O)[C@@]2(O)C(=O)C3=C(O)c4c(O)cccc4[C@@](C)(O)C3C[C@@H]12` (stereo not given in full) it is 10 µM (active).
On to `COc1ccccc1N1CCN(C(CNC(=O)Oc2ccccc2)c2cccnc2)CC1` (stereo not given), for which the Potency entry was “inactive”.
For `CC/C(=N\NC(=O)c1ccccc1O)c1c(O)n(Cc2ccccc2)c(=O)[nH]c1=O`, the Potency was 25.1 µM (active).
For the compound `C[N+]12CN3CN(CN(C3)C1)C2`, the Potency result was “inactive”.
The entry for `CC[C@H]1CN2CCc3cc(OC)c(OC)cc3[C@@H]2C[C@@H]1C[C@H]1NCCc2cc(OC)c(OC)cc21` is “inactive”.
`O=C(COC(=O)c1ccccc1)Nc1ccc(Cl)cc1C(=O)c1ccccc1`: the Potency entry was “inactive”.
The entry for `Cc1ccc(N2C(=O)NC(=O)C(CCc3ccncc3)(Cc3cccc(Cl)c3Cl)C2=O)cc1` (stereo not given) is “inactive”; for `C/C(=C\C=C/[C@@H](C)C(=O)O)[C@H]1CN[C@H](C(=O)O)[C@@H]1CC(=O)O` it is 12.6 µM (active).
As for `Cc1ccccc1N1C(=O)NC(=O)/C(=C\c2cc(C)n(C)c2C)C1=O`, the Potency result was “inactive”.
The entry for `CC1=C(C(=O)Nc2ccccc2)S(=O)(=O)CCO1` is “inactive”.
The entry for `CCOC(=O)C1SC2(C(F)(F)C(F)F)CC1(O)c1c(c(OC)c3occc3c1OC)O2` (stereo not given) is “inactive”; for `O=c1[nH]c(=O)n(Cc2ccccc2)c(O)c1/C=N/Nc1c(F)c(F)c(F)c(F)c1F` it is “inactive”; for `CC1CCCCN1Cc1cccnc1` (stereo not given) it is 20 µM (active).
With `CCC(=NCCc1ccccc1)c1c(O)n(C2CCCCC2)c(=O)[nH]c1=O`, the Potency entry is “inactive”.
The entry for `COc1ccc(C(=O)CC2C(=O)N(C)C(=O)N(C)C2=O)cc1` is “inactive”; for `Cc1cccc(OP(=O)(Oc2cccc(C)c2)OC(c2ccccc2)C(F)(F)F)c1` (stereo not given) it is “inactive”; for `O=C(OCC1O[C@@H](OC(=O)c2cc(O)c(O)c(O)c2)[C@@H](OC(=O)c2cc(O)c(O)c(O)c2)[C@@H](OC(=O)c2cc(O)c(O)c(O)c2)[C@@H]1OC(=O)c1cc(O)c(O)c(O)c1)c1cc(O)c(O)c(O)c1` (stereo not given in full) it is 3.16 µM (active).
The entry for `CCCCC/C=C\C/C=C\C/C=C\C=C\[C@H](CCCC(=O)O)OO` is “inactive”; for `C[C@]12CC[C@@H]3C(=CCc4cc(O)ccc43)[C@@H]1CCC2=O` it is “inactive”; for `O=c1oc2ccccc2c(O)c1C(c1ccccc1O)c1c(O)c2ccccc2oc1=O` it is “inactive”.
Consider `CN(C)CC1CCCCC1OC(=O)c1ccc(Cl)c(Cl)c1` (stereo not given), for which the Potency result was “inactive”.
